Experiments:
Assay in all cases: DAPPL (digital affinity profiling via proximity ligation, sequencing); 10 mM Tris-HCl pH 7.5, 50 mM NaCl, 1 mM DTT, 4% glycerol, room temperature, 30 min; GST-TFs on glutathione beads, 16-mer random dsDNA library, 0.1% formaldehyde crosslink after washing; high values mean tight binding
FEV = target: T1, FEV (Homo sapiens, UniProt Q99581 1-238); settings: protein: recombinant; tags: N-terminal GST; dsDNA, one strand shown
T1 sequence: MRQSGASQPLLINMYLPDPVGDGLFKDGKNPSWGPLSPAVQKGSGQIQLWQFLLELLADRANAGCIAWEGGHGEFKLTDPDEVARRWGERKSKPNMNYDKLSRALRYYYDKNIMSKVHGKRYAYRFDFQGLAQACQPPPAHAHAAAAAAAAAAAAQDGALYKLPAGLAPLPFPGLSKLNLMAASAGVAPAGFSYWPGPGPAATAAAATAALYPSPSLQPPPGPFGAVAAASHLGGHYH
Summary of the method: (§1)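 Yeast served to express human transcription factors as GST fusions, which were then captured on glutathione beads and labelled with DNA barcodes. Pooled with a tag-only sample, they were incubated with 200 nmole of a 16-mer random double-stranded DNA library for 30 min at room temperature in Tris/NaCl/DTT/glycerol buffer, washed, crosslinked with 0.1% formaldehyde, ligated by proximity, amplified by PCR and sequenced. Dividing each hexamer's read frequency for a factor by its frequency for the tag-only sample gives the binding signal.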

ETV5 = ETV5 (Homo sapiens, UniProt P41161 1-510); settings: protein: recombinant; tags: N-terminal GST; dsDNA, one strand shown
ETV5, sequence (P41161 whole entry): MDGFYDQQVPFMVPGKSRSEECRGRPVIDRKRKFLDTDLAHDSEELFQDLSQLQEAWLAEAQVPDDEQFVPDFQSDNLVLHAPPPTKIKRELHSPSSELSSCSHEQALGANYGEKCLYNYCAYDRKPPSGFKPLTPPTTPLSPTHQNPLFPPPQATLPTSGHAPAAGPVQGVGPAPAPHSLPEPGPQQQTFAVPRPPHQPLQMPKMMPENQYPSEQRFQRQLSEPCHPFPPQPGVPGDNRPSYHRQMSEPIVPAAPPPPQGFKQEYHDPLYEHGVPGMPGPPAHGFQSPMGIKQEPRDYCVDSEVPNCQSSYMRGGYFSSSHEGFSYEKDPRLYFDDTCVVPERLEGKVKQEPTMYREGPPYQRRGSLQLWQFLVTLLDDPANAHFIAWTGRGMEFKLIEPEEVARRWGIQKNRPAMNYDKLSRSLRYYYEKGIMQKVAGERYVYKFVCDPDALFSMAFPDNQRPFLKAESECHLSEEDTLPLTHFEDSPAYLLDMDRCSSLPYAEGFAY
Summary of the method: as §1

HSF1 = HSF1 (Homo sapiens, UniProt Q00613 1-529); settings: protein: recombinant; tags: N-terminal GST; chain copies: 3; dsDNA, one strand shown
HSF1, sequence (Q00613 whole entry): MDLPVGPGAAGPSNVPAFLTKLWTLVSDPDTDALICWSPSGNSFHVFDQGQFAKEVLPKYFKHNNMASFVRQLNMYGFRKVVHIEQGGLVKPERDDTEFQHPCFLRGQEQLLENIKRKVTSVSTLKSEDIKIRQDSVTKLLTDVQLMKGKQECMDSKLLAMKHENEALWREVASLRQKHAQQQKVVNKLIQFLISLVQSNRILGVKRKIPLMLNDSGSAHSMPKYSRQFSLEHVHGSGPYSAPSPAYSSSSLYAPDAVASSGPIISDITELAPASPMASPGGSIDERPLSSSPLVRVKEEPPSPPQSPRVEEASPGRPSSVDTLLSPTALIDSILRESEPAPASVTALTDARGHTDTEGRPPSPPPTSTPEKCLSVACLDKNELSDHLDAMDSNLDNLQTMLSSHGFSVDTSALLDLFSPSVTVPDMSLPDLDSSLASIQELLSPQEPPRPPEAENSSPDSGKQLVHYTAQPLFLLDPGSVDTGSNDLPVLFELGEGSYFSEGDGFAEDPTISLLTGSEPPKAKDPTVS
Summary of the method: as §1

SPIC = target: T2, SPIC (Homo sapiens, UniProt Q8N5J4 1-248); settings: protein: recombinant; tags: N-terminal GST; dsDNA, one strand shown
T2 sequence: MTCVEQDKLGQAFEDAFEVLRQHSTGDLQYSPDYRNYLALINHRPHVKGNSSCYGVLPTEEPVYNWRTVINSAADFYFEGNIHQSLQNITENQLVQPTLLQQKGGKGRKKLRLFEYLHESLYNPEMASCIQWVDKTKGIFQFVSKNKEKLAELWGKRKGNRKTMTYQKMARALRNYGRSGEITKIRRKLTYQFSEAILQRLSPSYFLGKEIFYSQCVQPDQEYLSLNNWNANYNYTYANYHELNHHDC
Summary of the method: as §1

ELF4 = ELF4 (Homo sapiens, UniProt Q99607 1-663); settings: protein: recombinant; tags: N-terminal GST; dsDNA, one strand shown
ELF4, sequence (Q99607 whole entry): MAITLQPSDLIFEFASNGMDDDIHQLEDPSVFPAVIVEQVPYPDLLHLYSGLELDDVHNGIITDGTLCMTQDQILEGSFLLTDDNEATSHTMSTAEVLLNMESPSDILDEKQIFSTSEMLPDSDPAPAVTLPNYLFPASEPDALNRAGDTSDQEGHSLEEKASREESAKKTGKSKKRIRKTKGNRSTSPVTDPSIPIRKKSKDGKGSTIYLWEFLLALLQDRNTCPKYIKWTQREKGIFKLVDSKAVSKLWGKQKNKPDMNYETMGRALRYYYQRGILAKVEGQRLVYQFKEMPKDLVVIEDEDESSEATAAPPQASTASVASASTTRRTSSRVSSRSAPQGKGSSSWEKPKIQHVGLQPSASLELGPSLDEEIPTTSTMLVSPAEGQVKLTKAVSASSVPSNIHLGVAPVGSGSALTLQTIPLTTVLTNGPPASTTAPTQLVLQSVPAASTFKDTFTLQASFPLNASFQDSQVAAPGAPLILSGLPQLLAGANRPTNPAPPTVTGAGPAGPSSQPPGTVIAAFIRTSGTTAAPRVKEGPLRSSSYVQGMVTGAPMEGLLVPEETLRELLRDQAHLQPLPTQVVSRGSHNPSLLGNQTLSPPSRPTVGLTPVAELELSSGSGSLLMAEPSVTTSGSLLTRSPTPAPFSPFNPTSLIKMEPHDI
Summary of the method: as §1

ELK4 = target: T3, ELK4 (Homo sapiens, UniProt P28324-2 1-405); settings: protein: recombinant; tags: N-terminal GST; dsDNA, one strand shown
T3 sequence: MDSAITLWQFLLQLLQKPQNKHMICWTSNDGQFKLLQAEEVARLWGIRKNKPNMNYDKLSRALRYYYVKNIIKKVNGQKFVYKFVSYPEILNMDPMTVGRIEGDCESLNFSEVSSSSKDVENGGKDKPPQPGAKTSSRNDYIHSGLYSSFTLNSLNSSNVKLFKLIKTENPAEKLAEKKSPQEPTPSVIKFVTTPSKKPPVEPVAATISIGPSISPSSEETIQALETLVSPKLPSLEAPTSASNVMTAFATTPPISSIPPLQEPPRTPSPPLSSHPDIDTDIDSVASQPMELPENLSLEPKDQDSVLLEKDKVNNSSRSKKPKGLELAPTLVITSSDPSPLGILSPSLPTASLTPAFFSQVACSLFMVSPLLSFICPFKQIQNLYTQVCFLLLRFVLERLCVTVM
Summary of the method: as §1

ETV2 = target: T4, ETV2 (Homo sapiens, UniProt O00321 1-342); settings: protein: recombinant; tags: N-terminal GST; dsDNA, one strand shown
T4 sequence: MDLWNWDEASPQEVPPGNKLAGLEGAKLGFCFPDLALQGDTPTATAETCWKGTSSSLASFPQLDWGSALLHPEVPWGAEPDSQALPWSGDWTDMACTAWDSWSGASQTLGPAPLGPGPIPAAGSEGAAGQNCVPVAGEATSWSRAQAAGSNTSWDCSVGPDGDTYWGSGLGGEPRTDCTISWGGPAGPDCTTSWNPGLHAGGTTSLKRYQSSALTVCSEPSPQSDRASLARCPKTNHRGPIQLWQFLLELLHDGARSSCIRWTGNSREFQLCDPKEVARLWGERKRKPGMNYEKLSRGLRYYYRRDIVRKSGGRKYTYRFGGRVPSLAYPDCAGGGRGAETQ
Summary of the method: as §1

ELF3 = target: T5, ELF3 (Homo sapiens, UniProt P78545 1-371); settings: protein: recombinant; tags: N-terminal GST; dsDNA, one strand shown
T5 sequence: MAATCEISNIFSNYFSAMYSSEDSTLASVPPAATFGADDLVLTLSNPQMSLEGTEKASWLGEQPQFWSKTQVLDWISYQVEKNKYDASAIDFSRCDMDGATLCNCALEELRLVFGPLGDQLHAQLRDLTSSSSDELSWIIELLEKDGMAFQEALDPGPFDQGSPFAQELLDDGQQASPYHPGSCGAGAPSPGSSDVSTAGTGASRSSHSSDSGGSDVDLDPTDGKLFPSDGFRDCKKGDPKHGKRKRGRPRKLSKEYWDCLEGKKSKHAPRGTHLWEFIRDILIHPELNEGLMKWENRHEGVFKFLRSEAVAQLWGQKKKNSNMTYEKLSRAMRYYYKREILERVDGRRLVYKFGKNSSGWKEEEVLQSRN
Summary of the method: as §1

CRX = CRX (Homo sapiens, UniProt O43186 1-299); settings: protein: recombinant; tags: N-terminal GST; dsDNA, one strand shown
CRX, sequence (O43186 whole entry): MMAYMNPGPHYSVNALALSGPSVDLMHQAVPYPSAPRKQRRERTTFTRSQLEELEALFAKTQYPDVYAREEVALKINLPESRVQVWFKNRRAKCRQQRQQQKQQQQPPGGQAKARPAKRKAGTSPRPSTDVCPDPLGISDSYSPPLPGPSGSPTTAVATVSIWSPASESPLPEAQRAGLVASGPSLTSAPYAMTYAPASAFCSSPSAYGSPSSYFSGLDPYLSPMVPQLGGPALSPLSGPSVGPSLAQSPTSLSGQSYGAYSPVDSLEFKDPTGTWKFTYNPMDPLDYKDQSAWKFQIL
Summary of the method: as §1

ETV1 = ETV1 (Homo sapiens, UniProt P50549 1-477); settings: protein: recombinant; tags: N-terminal GST; dsDNA, one strand shown
ETV1, sequence (P50549 whole entry): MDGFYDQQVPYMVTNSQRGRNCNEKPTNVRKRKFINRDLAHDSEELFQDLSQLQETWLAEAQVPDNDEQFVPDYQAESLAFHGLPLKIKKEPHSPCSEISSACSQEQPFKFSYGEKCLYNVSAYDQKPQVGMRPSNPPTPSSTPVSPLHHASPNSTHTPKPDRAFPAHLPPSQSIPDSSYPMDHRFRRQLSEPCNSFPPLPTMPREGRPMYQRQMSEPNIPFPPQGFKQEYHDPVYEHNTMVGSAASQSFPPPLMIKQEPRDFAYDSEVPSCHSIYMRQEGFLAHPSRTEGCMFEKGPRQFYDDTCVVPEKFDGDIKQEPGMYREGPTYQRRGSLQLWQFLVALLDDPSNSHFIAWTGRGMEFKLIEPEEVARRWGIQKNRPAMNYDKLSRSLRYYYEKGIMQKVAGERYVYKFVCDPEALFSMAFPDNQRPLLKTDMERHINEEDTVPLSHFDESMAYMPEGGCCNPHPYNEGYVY
Summary of the method: as §1

ERF = target: T6, ERF (Homo sapiens, UniProt P50548 1-548); settings: protein: recombinant; tags: N-terminal GST; dsDNA, one strand shown
T6 sequence: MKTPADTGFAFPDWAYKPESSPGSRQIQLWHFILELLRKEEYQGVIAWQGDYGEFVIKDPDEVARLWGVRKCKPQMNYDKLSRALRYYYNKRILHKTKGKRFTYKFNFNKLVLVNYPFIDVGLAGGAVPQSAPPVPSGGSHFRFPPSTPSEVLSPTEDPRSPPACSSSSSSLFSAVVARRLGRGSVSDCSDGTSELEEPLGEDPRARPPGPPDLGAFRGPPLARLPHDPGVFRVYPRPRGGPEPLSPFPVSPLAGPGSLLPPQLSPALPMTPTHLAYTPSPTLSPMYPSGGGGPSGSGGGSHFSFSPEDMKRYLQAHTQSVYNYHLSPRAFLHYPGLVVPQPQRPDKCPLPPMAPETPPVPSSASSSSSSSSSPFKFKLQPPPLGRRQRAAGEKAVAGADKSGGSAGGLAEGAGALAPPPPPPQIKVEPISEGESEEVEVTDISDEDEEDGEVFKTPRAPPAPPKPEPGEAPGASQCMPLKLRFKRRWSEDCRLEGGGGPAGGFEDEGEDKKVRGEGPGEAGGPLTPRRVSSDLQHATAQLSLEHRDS
Summary of the method: as §1

ETV3L = target: T7, ETV3L (Homo sapiens, UniProt Q6ZN32 1-361); settings: protein: recombinant; tags: N-terminal GST; dsDNA, one strand shown
T7 sequence: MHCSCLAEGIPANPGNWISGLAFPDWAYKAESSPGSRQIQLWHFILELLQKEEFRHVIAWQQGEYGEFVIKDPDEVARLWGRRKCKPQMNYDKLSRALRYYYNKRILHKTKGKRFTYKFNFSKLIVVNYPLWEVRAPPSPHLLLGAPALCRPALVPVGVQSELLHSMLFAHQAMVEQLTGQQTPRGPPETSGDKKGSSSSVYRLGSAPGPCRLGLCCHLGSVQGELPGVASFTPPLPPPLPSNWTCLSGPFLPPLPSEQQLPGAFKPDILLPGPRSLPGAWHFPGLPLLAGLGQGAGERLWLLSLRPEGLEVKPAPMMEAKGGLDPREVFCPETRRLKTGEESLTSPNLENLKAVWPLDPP
Summary of the method: as §1

ETS2 = target: T8, ETS2 (Homo sapiens, UniProt P15036 1-469); settings: protein: recombinant; tags: N-terminal GST; dsDNA, one strand shown
T8 sequence: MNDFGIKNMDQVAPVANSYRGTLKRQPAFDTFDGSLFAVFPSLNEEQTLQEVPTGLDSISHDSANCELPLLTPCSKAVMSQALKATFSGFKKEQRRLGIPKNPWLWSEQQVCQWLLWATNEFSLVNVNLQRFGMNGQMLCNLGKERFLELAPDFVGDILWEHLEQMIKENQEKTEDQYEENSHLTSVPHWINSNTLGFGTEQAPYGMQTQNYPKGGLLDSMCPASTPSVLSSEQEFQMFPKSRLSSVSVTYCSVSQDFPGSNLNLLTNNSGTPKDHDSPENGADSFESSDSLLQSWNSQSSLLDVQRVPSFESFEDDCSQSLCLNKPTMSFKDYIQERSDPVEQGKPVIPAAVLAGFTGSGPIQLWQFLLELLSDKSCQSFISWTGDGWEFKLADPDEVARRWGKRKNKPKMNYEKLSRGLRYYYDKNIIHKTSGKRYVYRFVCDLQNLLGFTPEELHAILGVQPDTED
Summary of the method: as §1

SPDEF = target: T9, SPDEF (Homo sapiens, UniProt O95238 1-335); settings: protein: recombinant; tags: N-terminal GST; dsDNA, one strand shown
T9 sequence: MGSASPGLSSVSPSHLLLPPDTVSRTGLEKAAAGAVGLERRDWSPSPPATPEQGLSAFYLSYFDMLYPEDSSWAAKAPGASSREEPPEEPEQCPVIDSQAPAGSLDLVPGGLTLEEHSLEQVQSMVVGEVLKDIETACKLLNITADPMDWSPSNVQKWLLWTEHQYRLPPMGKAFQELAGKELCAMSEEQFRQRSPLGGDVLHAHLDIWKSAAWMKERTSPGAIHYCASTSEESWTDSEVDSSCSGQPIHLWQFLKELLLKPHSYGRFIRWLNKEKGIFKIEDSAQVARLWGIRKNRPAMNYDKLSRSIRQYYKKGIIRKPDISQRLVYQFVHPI
Summary of the method: as §1

ETV7 = target: T10, ETV7 (Homo sapiens, UniProt Q9Y603 1-341); settings: protein: recombinant; tags: N-terminal GST; dsDNA, one strand shown
T10 sequence: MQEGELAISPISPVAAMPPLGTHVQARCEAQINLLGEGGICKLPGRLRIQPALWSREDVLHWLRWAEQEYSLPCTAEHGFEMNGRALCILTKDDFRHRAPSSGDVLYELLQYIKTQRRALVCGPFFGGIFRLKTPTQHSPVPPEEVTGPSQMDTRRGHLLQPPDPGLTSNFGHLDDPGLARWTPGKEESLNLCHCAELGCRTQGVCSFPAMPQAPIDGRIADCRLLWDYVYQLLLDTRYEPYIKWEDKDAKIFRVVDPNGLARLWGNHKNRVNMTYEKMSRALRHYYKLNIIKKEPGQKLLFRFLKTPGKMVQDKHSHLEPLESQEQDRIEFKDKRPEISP
Summary of the method: as §1

ELF5 = target: T11, ELF5 (Homo sapiens, UniProt Q9UKW6-2 1-255); settings: protein: recombinant; tags: N-terminal GST; dsDNA, one strand shown
T11 sequence: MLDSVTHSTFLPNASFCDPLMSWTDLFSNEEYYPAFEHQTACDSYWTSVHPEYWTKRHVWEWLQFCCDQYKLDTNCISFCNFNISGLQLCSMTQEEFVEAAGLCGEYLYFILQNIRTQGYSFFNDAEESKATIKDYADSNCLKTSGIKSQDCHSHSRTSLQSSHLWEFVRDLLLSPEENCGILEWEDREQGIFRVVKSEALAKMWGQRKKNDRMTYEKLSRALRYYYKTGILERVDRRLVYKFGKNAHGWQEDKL
Summary of the method: as §1

ETV3 = target: T12, ETV3 (Homo sapiens, UniProt P41162-2 1-143); settings: protein: recombinant; tags: N-terminal GST; dsDNA, one strand shown
T12 sequence: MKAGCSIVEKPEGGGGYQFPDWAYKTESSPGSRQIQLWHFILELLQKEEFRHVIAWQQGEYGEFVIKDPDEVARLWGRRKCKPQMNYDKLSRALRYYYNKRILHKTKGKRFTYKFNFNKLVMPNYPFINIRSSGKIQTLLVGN
Summary of the method: as §1

ETV6 = ETV6 (Homo sapiens, UniProt P41212 1-452); settings: protein: recombinant; tags: N-terminal GST; dsDNA, one strand shown
ETV6, sequence (P41212 whole entry): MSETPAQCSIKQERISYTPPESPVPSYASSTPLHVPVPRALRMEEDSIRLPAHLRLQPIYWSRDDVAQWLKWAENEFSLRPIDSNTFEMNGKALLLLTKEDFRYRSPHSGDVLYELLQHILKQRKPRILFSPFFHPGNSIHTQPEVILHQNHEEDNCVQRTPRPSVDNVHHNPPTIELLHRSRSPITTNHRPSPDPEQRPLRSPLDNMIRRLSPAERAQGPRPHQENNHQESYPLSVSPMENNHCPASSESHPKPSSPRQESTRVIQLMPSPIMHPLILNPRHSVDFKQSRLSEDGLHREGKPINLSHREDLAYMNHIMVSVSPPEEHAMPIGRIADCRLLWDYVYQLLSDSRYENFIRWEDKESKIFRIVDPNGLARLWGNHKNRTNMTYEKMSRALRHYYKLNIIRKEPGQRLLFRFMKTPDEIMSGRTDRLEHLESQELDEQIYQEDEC
Summary of the method: as §1

Sequence: ATACTA
- binding signal (FEV): 1.13 fold enrichment (6-mer frequency, TF over GST control)
- binding signal (ETV5): 1.13 fold enrichment (6-mer frequency, TF over GST control)
- binding signal (HSF1): 1.34 fold enrichment (6-mer frequency, TF over GST control)
- binding signal (SPIC): 1.1 fold enrichment (6-mer frequency, TF over GST control)
- binding signal (ELF4): 1.19 fold enrichment (6-mer frequency, TF over GST control)
- binding signal (ELK4): 1.19 fold enrichment (6-mer frequency, TF over GST control)
- binding signal (ETV2): 1.14 fold enrichment (6-mer frequency, TF over GST control)
- binding signal (ELF3): 1.08 fold enrichment (6-mer frequency, TF over GST control)
- binding signal (CRX): 1.38 fold enrichment (6-mer frequency, TF over GST control)
- binding signal (ETV1): 1.1 fold enrichment (6-mer frequency, TF over GST control)
- binding signal (ERF): 1.09 fold enrichment (6-mer frequency, TF over GST control)
- binding signal (ETV3L): 1.2 fold enrichment (6-mer frequency, TF over GST control)
- binding signal (ETS2): 1.24 fold enrichment (6-mer frequency, TF over GST control)
- binding signal (SPDEF): 1.17 fold enrichment (6-mer frequency, TF over GST control)
- binding signal (ETV7): 1.14 fold enrichment (6-mer frequency, TF over GST control)
- binding signal (ELF5): 1.13 fold enrichment (6-mer frequency, TF over GST control)
- binding signal (ETV3): 1.14 fold enrichment (6-mer frequency, TF over GST control)
- binding signal (ETV6): 1.11 fold enrichment (6-mer frequency, TF over GST control)

— paper PMC7862700, “An all-to-all approach to the identification of sequence-specific readers for epigenetic DNA modifications on cytosine”
